{"source": "the supplement of paper PMC6992640", "note": "± gives the standard deviation of the averaged measurements.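 Note: PDX cells carrying CMV promoter-driven luciferase, viability read as total photon flux per second by IVIS imaging following D-luciferin, vehicle control 0.1% DMSO.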", "data": [{"tested_on": "WHIM2 (cells of a triple-negative basal-like breast cancer xenograft)", "experiment": "cell viability (% of vehicle); higher = less cytotoxic", "details": "10 µM; 72 h", "values": [{"smiles": "Cc1ccc(-n2[nH]c(C)c(NN=C3C=CC=C(c4cccc(C(=O)O)c4)C3=O)c2=O)cc1C", "note": "[Eltrombopag]", "cell viability": "37.8 ± 14"}, {"smiles": "Oc1c(Cl)cc(Cl)c2cccnc12", "note": "[Chloroxine]", "cell viability": "79.7 ± 55"}, {"smiles": "CCN(CC)CCCC(C)Nc1ccnc2cc(Cl)ccc12.O=P(O)(O)O.O=P(O)(O)O", "note": "(stereo not drawn) [Chloroquine diphosphate]", "cell viability": "71.2 ± 17"}, {"smiles": "COC(=O)NC(C(=O)NC(Cc1ccccc1)C(O)CN(Cc1ccc(-c2ccccn2)cc1)NC(=O)C(NC(=O)OC)C(C)(C)C)C(C)(C)C", "note": "(stereo not drawn) [Atazanavir]", "cell viability": "73.7 ± 1.3"}, {"smiles": "COc1cc2nccc(Oc3ccc(NC(=O)C4(C(=O)Nc5ccc(F)cc5)CC4)cc3)c2cc1OC.O=C(O)CC(O)C(=O)O", "note": "[Cabozantinib malate (XL184)]", "cell viability": "105 ± 6.6"}, {"smiles": "O=C(C=Cn1cnc(-c2cc(C(F)(F)F)cc(C(F)(F)F)c2)n1)NNc1cnccn1", "cell viability": "70.94 ± 0.096"}, {"smiles": "Nc1ccn(C2OC(CO)C(O)C2O)c(=O)n1", "note": "(stereo not drawn) [Cytarabine]", "cell viability": "58.4 ± 8.6"}, {"smiles": "CO[C@H]1/C=C/O[C@@]2(C)Oc3c(C)c(O)c4c(O)c(c(/C=N/N5CCN(C6CCCC6)CC5)c(O)c4c3C2=O)NC(=O)/C(C)=C\\C=C\\[C@H](C)[C@H](O)[C@@H](C)[C@@H](O)[C@@H](C)[C@H](OC(C)=O)[C@@H]1C", "note": "[Rifapentine]", "cell viability": "53.9 ± 24"}, {"smiles": "CS(=O)(=O)O.Cc1c(O)cccc1C(=O)NC(CSc1ccccc1)C(O)CN1CC2CCCCC2CC1C(=O)NC(C)(C)C", "note": "(stereo not drawn) [Nelfinavir Mesylate]", "cell viability": "38.4 ± 2"}, {"smiles": "CCN(CC)CCNC(=O)c1c(C)[nH]c(C=C2C(=O)Nc3ccc(F)cc32)c1C.O=C(O)CC(O)C(=O)O", "note": "[Sunitinib malate]", "cell viability": "31.7 ± 12"}, {"smiles": "N.N.O=C([O-])C1(C(=O)[O-])CCC1.[Pt+2]", "note": "[Carboplatin]", "cell viability": "84.8 ± 13"}, {"smiles": "CC(NCCCc1cccc(C(F)(F)F)c1)c1cccc2ccccc12.Cl", "note": "(stereo not drawn) [Cinacalcet HCl]", "cell viability": "43.2 ± 5.7"}, {"smiles": "COC(=O)c1ccc2c(c1)NC(=O)C2=C(Nc1ccc(N(C)C(=O)CN2CCN(C)CC2)cc1)c1ccccc1", "note": "[Nintedanib (BIBF 1120)]", "cell viability": "65.2 ± 15"}, {"smiles": "COc1cc(C(=O)NS(=O)(=O)c2ccccc2C)ccc1Cc1cn(C)c2ccc(NC(=O)OC3CCCC3)cc12", "note": "[Zafirlukast]", "cell viability": "42.6 ± 1.2"}, {"smiles": "CCC(=C(c1ccccc1)c1ccc(OCCN(C)C)cc1)c1ccccc1.O=C(O)CC(O)(CC(=O)O)C(=O)O", "note": "[Tamoxifen Citrate]", "cell viability": "42.4 ± 7.6"}, {"smiles": "CCCCc1oc2ccc(NS(C)(=O)=O)cc2c1C(=O)c1ccc(OCCCN(CCCC)CCCC)cc1.Cl", "note": "[Dronedarone HCl]", "cell viability": "40.9 ± 14"}, {"smiles": "CC(C)CC(NC(=O)CNC(=O)c1cc(Cl)ccc1Cl)B(O)O", "note": "(stereo not drawn)", "cell viability": "34.22 ± 0.066"}, {"smiles": "COC(=O)C1=C(C)NC(C)=C(C(=O)OCCN(C)Cc2ccccc2)C1c1cccc([N+](=O)[O-])c1.Cl", "note": "(stereo not drawn) [Nicardipine HCl]", "cell viability": "48.8 ± 8.4"}, {"smiles": "CCOc1cc2ncc(C#N)c(Nc3ccc(F)c(Cl)c3)c2cc1NC(=O)C=CCN(C)C", "note": "[Pelitinib (EKB-569)]", "cell viability": "31.1 ± 17"}, {"smiles": "CCOC(=O)c1c(CSc2ccccc2)n(C)c2cc(Br)c(O)c(CN(C)C)c12.Cl", "note": "[Arbidol HCl]", "cell viability": "39.3 ± 9.1"}, {"smiles": "CN(C)CCOc1ccc(C(=C(CCCl)c2ccccc2)c2ccccc2)cc1.O=C(O)CC(O)(CC(=O)O)C(=O)O", "note": "[Toremifene Citrate]", "cell viability": "43.3 ± 4.1"}, {"smiles": "CN(C)c1ccc(O)c2c1CC1CC3C(N(C)C)C(=O)C(C(N)=O)=C(O)C3(O)C(=O)C1=C2O.Cl", "note": "(stereo not drawn) [Minocycline HCl]", "cell viability": "82.8 ± 14"}, {"smiles": "CC(Oc1cc(-c2cnn(C3CCNCC3)c2)cnc1N)c1c(Cl)ccc(F)c1Cl", "note": "[(R)-Crizotinib]", "cell viability": "39.3 ± 3.3"}, {"smiles": "CC(C)(C)NC(=O)C1CC2CCCCC2CN1CC(O)C(Cc1ccccc1)NC(=O)C(CC(N)=O)NC(=O)c1ccc2ccccc2n1.CS(=O)(=O)O", "note": "(stereo not drawn) [Saquinavir mesylate]", "cell viability": "36.3 ± 2.6"}, {"smiles": "O=C1C=CC=CC1=C1NC(=C2C=CC=CC2=O)N(c2ccc(C(=O)O)cc2)N1", "note": "[Deferasirox]", "cell viability": "95.2 ± 25"}, {"smiles": "Cl.OC(c1cc(C(F)(F)F)nc2c(C(F)(F)F)cccc12)C1CCCCN1", "note": "(stereo not drawn) [Mefloquine hydrochloride]", "cell viability": "37.7 ± 2"}, {"smiles": "O=C(NC1CCN(CCCCC2(C(=O)NCC(F)(F)F)c3ccccc3-c3ccccc32)CC1)c1ccccc1-c1ccc(C(F)(F)F)cc1", "note": "[Lomitapide]", "cell viability": "41 ± 4.1"}, {"smiles": "CCCCCCCCOc1ccccc1C(=O)Nc1ccc(C(=O)OCC[N+](C)(CC)CC)cc1.[Br-]", "note": "[Otilonium Bromide]", "cell viability": "37.7 ± 9.5"}, {"smiles": "COc1cc(Nc2c(C#N)cnc3cc(OCCCN4CCN(C)CC4)c(OC)cc23)c(Cl)cc1Cl", "note": "[Bosutinib (SKI-606)]", "cell viability": "36.7 ± 13"}, {"smiles": "CNC(=O)c1cc(Oc2ccc(NC(=O)Nc3ccc(Cl)c(C(F)(F)F)c3)c(F)c2)ccn1", "note": "[Regorafenib]", "cell viability": "30.6 ± 7.5"}, {"smiles": "COC1=C(OC)C(=O)C(CCCCCCCCCCO)=C(C)C1=O", "note": "[Idebenone]", "cell viability": "78.4 ± 30"}, {"smiles": "Nc1ncn(C2OC(CO)C(O)C2O)c(=O)n1", "note": "(stereo not drawn) [5-Azacytidine]", "cell viability": "35.1 ± 14"}, {"smiles": "CC(C)Nc1cc(-c2c[nH]c(C(=O)NC(CO)c3cccc(Cl)c3)c2)c(Cl)cn1", "note": "(stereo not drawn)", "cell viability": "45.3 ± 6.3"}, {"smiles": "COc1cc(Nc2ncc(F)c(Nc3ccc4c(n3)N(COP(=O)(O)O)C(=O)C(C)(C)O4)n2)cc(OC)c1OC", "note": "[Fostamatinib (R788)]", "cell viability": "58.1 ± 4.2"}, {"smiles": "CNCCCC12CCC(c3ccccc31)c1ccccc12.Cl", "note": "[Maprotiline HCl]", "cell viability": "66.6 ± 10"}, {"smiles": "COc1cc(C(=O)O)ccc1NC(=O)C1NC(CC(C)(C)C)C(C#N)(c2ccc(Cl)cc2F)C1c1cccc(Cl)c1F", "note": "(stereo not drawn)", "cell viability": "44.9 ± 8.6"}, {"smiles": "CC(NCCCc1cccc(C(F)(F)F)c1)c1cccc2ccccc12", "note": "(stereo not drawn) [Cinacalcet]", "cell viability": "34.7 ± 8.7"}, {"smiles": "Cl.Clc1ccccc1CN1CCc2sccc2C1", "note": "[Ticlopidine HCl]", "cell viability": "82.5 ± 24"}]}]}
